The list is not random: actives were taken first. Their share in the collection is about 7.1%.
MARV entry inh – blocks Marburg virus binding or cell entry; Marburg virus pseudotype entry/binding inhibition, cell-based; 18,000 compounds, 6.5% hits; Potency, µM (top dose mostly 49.2 µM), actives largely listed as inhibitors
LASV entry inh – inhibitors of Lassa virus binding or entry into cells | Potency, µM (series often up to 49.2 µM), hits mostly inhibitors | 18,000 compounds, 4.1% hits | AID 720533 | Lassa virus pseudotyped entry inhibition, cell-based qHTS
Large screens that a line does not name were inactive; ! = a repeat was not active. The call rests on the fitted dose curve; tested in HEK293 cells.

COc1ccc(-c2ccncc2)cc1C(N)=O	MARV entry inh inconclusive
CCC[C@H]1CN(c2ccc(OC)cc2)C(=O)[C@H]1CC(=O)Nc1ccccc1	none (no result: LASV entry inh)
CN1CCN(CCC=C2c3ccccc3Sc3ccc(S(=O)(=O)N(C)C)cc32)CC1	MARV entry inh 10µM, LASV entry inh 20µM
C=CCN1C[C@H](CO)Oc2cccc(F)c2S1(=O)=O	none
O=C(C=Cc1cccc([N+](=O)[O-])c1)c1ccccc1	none (no result: LASV entry inh)
O=c1[nH]c2ccccc2n1CCCN1CCN(C(c2ccccc2)c2ccccc2)CC1	MARV entry inh 16µM, LASV entry inh inconclusive
C=C1C2CC[C@@]3(C)C(c4ccoc4)OC(=O)C[C@@]13OC1CC(=O)C(C)(C)C(CC(=O)OC)[C@]12C (some centres not stated)	none
Cc1nnc(-c2ccc(C)c(-c3ccc(C(=O)NCc4ccc(Cl)cc4)cc3)c2)o1	MARV entry inh 2.8µM (no result: LASV entry inh)
C=CCOc1ccccc1OCC(O)CNC(C)C (configuration not stated)	none
CC1(C)CC(n2cnc(-c3ccc(F)cc3)c2-c2ccnc(N)n2)CC(C)(C)N1	MARV entry inh inconclusive
COc1ccc(O[C@H]2C=C[C@@H](c3ccccc3)O[C@H]2COC(=O)CCC(C)=NO[C@H](C)c2cn([C@@H]3COC[C@@H]3O)nn2)cc1	none (no result: LASV entry inh)
CCOC(=O)C1Oc2ccccc2C(C(=O)OC)=C1C(=O)OC (configuration not stated)	none
C[C@@H](NS(=O)(=O)c1ccc(Br)cc1F)[C@H](O)c1ccccc1	none
C=C(C)C(=O)OC[C@H]1CN2[C@H](c3ccc(Br)cc3)[C@H](C)CC[C@H]2C(=O)O1	MARV entry inh inconclusive
CCc1cc2c(nc1CC)CCN(CCC(C)=NO[C@@H](C)CN1CCCc3nc(C)c(C)cc31)C2	none
OC[C@H]1O[C@H](c2ccccc2)C=C[C@H]1O	none
COc1ccc(CNc2nc(-c3ccccc3CN(C)C)nc3ccccc23)c(OC)c1	MARV entry inh 7.9µM, LASV entry inh inconclusive
CCC(C)c1cc([N+](=O)[O-])cc([N+](=O)[O-])c1OC(=O)OC(C)C (configuration not stated)	MARV entry inh inconclusive, LASV entry inh 18µM
OC1C=C2CCN3Cc4cc5c(cc4C(C1O)C23)OCO5 (configuration not stated)	MARV entry inh 13µM
C[C@H](NCCC(c1ccccc1)c1ccccc1)c1ccccc1	MARV entry inh 10µM, LASV entry inh inconclusive
CC(C)NCC(O)COc1cccc2ccccc12 (configuration not stated)	MARV entry inh 20µM, LASV entry inh inconclusive
Nc1ccc(CCN2CCN(c3cccc(C(F)(F)F)c3)CC2)cc1	LASV entry inh inconclusive
O=C(C[C@H]1C(=O)N(Cc2cccnc2)C[C@@H]1c1ccc(Br)cc1)Nc1ccc(Br)cc1	none
CN1Cc2ccccc2[C@@H]2c3cccc4[nH]cc(c34)C[C@H]21	MARV entry inh 8.9µM, LASV entry inh 10µM
CC(=O)OC[C@H]1O[C@H](C#Cc2ccc(F)cc2F)C=C[C@H]1OC(C)=O	none
CCCNC(=O)OC[C@H]1O[C@H](CCON=C2[C@H]3CCn4c(=O)n(-c5ccccc5)c(=O)n4[C@@H]3[C@H](O)[C@@H]3O[C@H]23)C=C[C@H]1Oc1ccc(OC)cc1	none
C[C@@H]1[C@@H](c2ccccc2)Oc2c(Cl)cccc2S(=O)(=O)N1Cc1cccc(F)c1	none
CC(C)C[C@@H]1NC(=O)[C@H](CCCN)NC(=O)[C@H](C(C)C)NC(=O)[C@@H]2CCCN2C(=O)[C@@H](Cc2ccccc2)NC(=O)[C@H](CC(C)C)NC(=O)[C@H](CCCN)NC(=O)[C@H](C(C)C)NC(=O)[C@@H]2CCCN2C(=O)[C@@H](Cc2ccccc2)NC1=O	MARV entry inh inconclusive, LASV entry inh 32µM
C=CC[C@H]1C(=O)N2[C@@H](C[C@@H](C)[C@@H]2c2ccccc2)[C@@H](CC=C)C(=O)N2[C@H]1C[C@@H](C)[C@@H]2c1ccccc1	MARV entry inh inconclusive
COC(=O)C1=C(C(=O)OC)[C@@H]2N(C)c3ccccc3[C@@]23C[C@@H](CO)N(C(=O)NC2CCCC2)C3=N1	MARV entry inh inconclusive
CC(CCN1CCc2nc(-c3ccccc3)c(-c3ccccc3)cc2C1)=NOC[C@@H](O)COCc1ccco1	none
COC(=O)N[C@@H](c1cccs1)C(C(C)=O)C(=O)OC (some centres not stated)	none
O=C1NC2CCCCN2C12CCN(CCCN1c3ccccc3CCc3ccc(Cl)cc31)CC2 (configuration not stated)	MARV entry inh 7.1µM, LASV entry inh 28µM
Cc1cc(N)c2ccccc2[n+]1CCCCCCCCCC[n+]1c(C)cc(N)c2ccccc21	MARV entry inh inconclusive, LASV entry inh 28µM
O=c1n(-c2ccccc2)c(=O)n2n1CC[C@@H]1C(=NOC[C@@H](O)COCc3ccco3)[C@H]3O[C@H]3[C@@H](O)[C@H]12	none
COC(=O)N[C@@H](c1ccc2ccccc2c1)C(C(C)=O)C(=O)OC (some centres not stated)	none
C=CCOC(=O)N[C@H](C(C(=O)OC)=C(C)NCc1ccccc1)c1cccc(OC)c1	none
Nc1c2c(nc3ccccc13)CCCC2	MARV entry inh 10µM, LASV entry inh inconclusive
C[N+]1(C)CCC(OC(=O)C(O)(c2ccccc2)C2CCCC2)C1 (configuration not stated)	LASV entry inh inconclusive

Assay outcomes (PubChem BioAssay)
